Assay results: PubChem BioAssay (NCATS)
Records with an inconclusive call do not appear. Active and inactive are the calls of the source. The call rests on the fitted dose curve.

Experiment: Primary qHTS to identify inhibitors of SARS-CoV-2 cell entry (AID 1645846); further: nearly all actives have a fitted effect of over 45% in size
Conditions: SARS-CoV-2 pseudovirus cell entry assay, luminescence; activity change, negative = inhibition: at 57.1 µM (top of the series) unless noted; series mostly up to 57.1 µM
Procedure, shortened: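 Inhibition of spike-mediated entry was scored in human ACE2-transfected Expi293F cells. Particles were MLV-pseudotyped with Wuhan-Hu-1 S carrying a 19-aa C-terminal deletion; signal was luciferase after two days, scaled between spike PP and fusion-protein-free PP.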
Potency means the concentration at half of the fitted maximal effect.

Row | Structure (SMILES) | outcome | activity change, negative = inhibition | Potency
1 | CC(C)CCON=O | inactive |  | 
2 | CC[N+](C)(CC)CCOC(=O)C(O)(c1ccccc1)c1ccccc1 |  | -7.01% | 
3 | Oc1ccc2c3c1O[C@H]1[C@@H](O)CC[C@@]4(O)[C@@H](C2)N(CC2CCC2)CC[C@]314 |  | 1.55% | 
4 | CCC1C(C)=NN=C(c2ccc(OC)c(OC)c2)c2cc(OC)c(OC)cc21 (stereo unspecified) | inactive |  | 
5 | CC(=O)O[C@H]1CC[C@H]2[C@@H]3CCC4=CC(=O)CCC4=C3C=C[C@]12C |  | -33.2% | 
6 | C[C@]12CC[C@H](OS(=O)(=O)O)CC1=CC[C@@H]1[C@@H]2CC[C@]2(C)C(=O)CC[C@@H]12 |  | -5.13% | 
7 | O=C(NCNC(=O)NC1C(=O)NC(=O)N1CO)NC1C(=O)NC(=O)N1CO (stereo unspecified) | inactive |  | 
8 | CC1=C2C[C@H]3[C@@H](CC=C4C[C@@H](O)CC[C@@]43C)[C@@H]2CC[C@]12O[C@@H]1C[C@H](C)CN[C@H]1[C@H]2C |  |  | 17.8 µM (active)

Experiment: VSVG counterscreen qHTS to identify inhibitors of SARS-CoV-2 cell entry (AID 1645847); further: nearly all actives have a fitted effect of over 65% in size
Conditions: VSV-G pseudotyped particle entry, luciferase
Procedure, shortened: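 Luminescence from a luciferase reporter, normalised to bald particle and VSV-G pseudotyped particle wells, is the read-out. Cells are HEK293 expressing human ACE2, exposed to compound 1 h before a 48 h particle infection at 37 °C.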

Row | Structure (SMILES) | Potency
9 | CC[C@H](C)[C@H]1O[C@]2(C=C[C@@H]1C)C[C@@H]1C[C@@H](C/C=C(\C)[C@@H](O[C@H]3C[C@H](OC)[C@@H](O[C@H]4C[C@H](OC)[C@@H](O)[C@H](C)O4)[C@H](C)O3)[C@@H](C)/C=C/C=C3\CO[C@@H]4[C@H](O)C(C)=C[C@@H](C(=O)O1)[C@]34O)O2 | 12.1 µM (active)
10 | O=C1C2CC=CCC2C(=O)N1SC(Cl)(Cl)Cl (stereo unspecified) | 15.2 µM (active)
11 | C/C(=C\c1csc(C)n1)[C@@H]1C[C@@H]2O[C@]2(C)CCC[C@H](C)[C@H](O)[C@@H](C)C(=O)C(C)(C)[C@@H](O)CC(=O)O1 | 0.0341 µM (active)
